# From PubChem BioAssay (EPA / NIEHS)
# Where “and” joins values, the source holds several entries; their conditions need not be identical. Equal values may be shown once. Calls of active or inactive are those of the source. How the source made its calls: active means hit-call score of the fitted dose curve at least 0.9, where 1 is the maximum; inactive means score below 0.9.
# Assay: ATG_ERE_CIS: Attagene CIS-FACTORIAL HepG2 Assay for Estrogen Response Element (ERE) (AID 2282940)
# Conditions: HepG2 ERE cis-reporter, Attagene RNA transcript; actives raise or lower the signal
# In short: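 Fluorescence of capillary-separated, FAM-labelled reporter cDNA fragments indicates reporter mRNA levels in HepG2 cells exposed to chemicals for 24 h. Transient transfection with cis-regulated units; data fitted in both directions against DMSO.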
SMILES,outcome,AC50
CC(C)(C)c1cc(C(C)(C)C)c(O)c(C(C)(C)C)c1,inactive,–
CCCCCCCCCCCCN1CCCC1=O,inactive,–
Oc1cc2ccccc2c2ccccc12,inactive,–
C[C@@H]1C[C@H]2[C@@H]3CCC4=CC(=O)C=C[C@]4(C)[C@@]3(F)[C@@H](O)C[C@]2(C)[C@@]1(O)C(=O)COP(=O)(O)O,inactive,–
COc1cc(CCC(=O)CC(=O)CCc2ccc(O)c(OC)c2)ccc1O,inactive,–
O=c1c(-c2ccc(O)cc2)coc2cc(O)ccc12,–,410 nM (active) [middle of 4 runs]
CN(C)C=O,inactive,–
Cc1oc(-c2ccccc2)nc1CCOc1ccc(C[C@H](Nc2ccccc2C(=O)c2ccccc2)C(=O)O)cc1,–,0.523 nM (active)
OC1CCC(C2CCCCC2)CC1 (stereo not drawn),–,27 µM (active) and 27.4 µM (active) and 27.5 µM (active)
CCCCCCCCOC(=O)CCCCCCCCC(=O)OCCCCCCCC,inactive,–
CC(O)C(=O)O (stereo not drawn),inactive,–
CCc1nn(C2CCCCC2)c2cc(C3(C#N)CCC(C(=O)O)CC3)ccc12 (stereo not drawn),–,2310 nM (active)

# Assay: ATG_Ets_CIS: Attagene CIS-FACTORIAL HepG2 Assay for human Erythroblast Transformation Specific (ETS) (AID 2282941)
# Conditions: HepG2 ETS cis-reporter transcription, actives raise or lower the signal
# In short: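 Steps: transfect HepG2 with multiple reporter units; treat compound 24 h; isolate RNA, DNase-treat, reverse-transcribe; PCR-amplify, label with 6-FAM, digest with HpaI; separate by capillary electrophoresis. Activity fitted both directions versus DMSO.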
SMILES,outcome,AC50
c1ccc2c(c1)Cc1ccccc1-2,inactive,–
CN1CCN(c2ccccc2/C=C2\SCCN(c3ccc(Cl)c(Cl)c3)C2=O)CC1,inactive,–
FC(F)(I)C(F)(F)C(F)(F)C(F)(F)C(F)(F)C(F)(F)I,–,18300 nM (active)
CCC(C)(C)C1CCC(O)CC1 (stereo not drawn),inactive,–
CCc1ccc(CCOc2ccc(CC3SC(=O)NC3=O)cc2)nc1 (stereo not drawn),inactive,–
CC(C)(C)CC(C)(C)c1ccc(O)c(-n2nc3ccccc3n2)c1,inactive,–
CC(C)(C)c1ccc(O)c(C(C)(C)C)c1,inactive,–
N#C[C@@H]1CC(F)(F)CN1C(=O)CNC1CC2CCC(C1)N2c1ncccn1 (stereo partly drawn),inactive,–
NC(=O)N1C(=O)C(C(=O)c2cc(Cl)cs2)c2cc(F)c(Cl)cc21 (stereo not drawn),inactive,–
CCCCCCCCCCCCCCCS(=O)(=O)Oc1ccccc1,inactive,–
CCCCCCCC(=O)O,inactive,–
Cc1cc(CCN2CCN(c3nsc4ccccc34)CC2)cc2c1NC(=O)CC2(C)C,inactive,–
COCC(C)O (stereo not drawn),inactive,–
CCCCC(CC)COC(=O)CCCCC(=O)OCc1ccccc1 (stereo not drawn),inactive,–
COc1ccc([N+](=O)[O-])cc1N,inactive,–
CCOC(=O)CC(O)(CC(=O)OCC)C(=O)OCC,inactive,–
CCCCCCCCC(=O)O,inactive,–
Cc1cc(C)c(O)c(C)c1,inactive,–

SMILES,outcome,AC50
C#C[C@]1(O)CC[C@H]2[C@@H]3CCC4=CC(=O)CC[C@@H]4[C@H]3CC[C@@]21C,inactive,–
CCCCC[C@H](O)CC(=O)CCc1ccc(O)c(OC)c1,inactive,–
NCC(F)(F)C(F)(F)C(F)(F)C(F)(F)C(F)(F)C(F)(F)C(F)(F)F,inactive,–
O=[N+]([O-])c1ccc(O)cc1,inactive,–
COC(=O)CCCCC(=O)OC,inactive,–
CC(C)CCCCCCOC(=O)CCCCC(=O)OCCCCCCC(C)C,inactive,–
CC(C)(C)c1cc(C(C)(C)C)c(O)c(C(C)(C)C)c1,inactive,–
CCCCCCCCCCCCN1CCCC1=O,inactive,–
Oc1cc2ccccc2c2ccccc12,inactive,–
C[C@@H]1C[C@H]2[C@@H]3CCC4=CC(=O)C=C[C@]4(C)[C@@]3(F)[C@@H](O)C[C@]2(C)[C@@]1(O)C(=O)COP(=O)(O)O,inactive,–
COc1cc(CCC(=O)CC(=O)CCc2ccc(O)c(OC)c2)ccc1O,inactive,–
O=c1c(-c2ccc(O)cc2)coc2cc(O)ccc12,inactive,–
CN(C)C=O,inactive,–
Cc1oc(-c2ccccc2)nc1CCOc1ccc(C[C@H](Nc2ccccc2C(=O)c2ccccc2)C(=O)O)cc1,inactive,–
OC1CCC(C2CCCCC2)CC1 (stereo not drawn),inactive,–
CCCCCCCCOC(=O)CCCCCCCCC(=O)OCCCCCCCC,inactive,–
CC(O)C(=O)O (stereo not drawn),inactive,–
CCc1nn(C2CCCCC2)c2cc(C3(C#N)CCC(C(=O)O)CC3)ccc12 (stereo not drawn),inactive,–
